Test results as given in ChEMBL document CHEMBL3988442, “University of Dundee, Small-Polar-MMV Screening Library” (2021).
Hit rate of the full screen: of about 69,000 compounds, about 1,000 (1.4%) showed an effect of 50% or more. The full list was thinned out, with strong results kept by preference.

Test system: Leishmania donovani
Test: Leishmania intramacrophage assay
Assay type: functional, organism-based
Parameters: scale not given: in the data most compounds retested in dose-response had high values

Q: For `Cc1nc(CN2C[C@@H]3CCCO[C@@H]3[C@H](NC(=O)CC3CC3)C2)cs1.O=C(O)C(F)(F)F`, which “Percent Effect” value (30.3 µM, […]) is on record?
A: 13.13%

Q: Which “Percent Effect” value (30.3 µM, […]) does the source give for `CC(=O)NCC(=O)N1CCC2(COCc3c(C)nc(N(C)C)nc32)C1` (stereo not given) here?
A: 0.3657%

Q: How did the “Percent Effect” value (30.3 µM, […]) turn out when `Cc1ccoc1C(=O)N1CC[C@H]2C[C@H](c3nnc(C4CC4)o3)O[C@@H]2C1` was run?
A: 7.701%

Q: `Cc1cc(C(=O)Cn2cnnc2[S+](C)[O-])cc(C)c1F` (stereo not given) was tested. Which “Percent Effect” value (30.3 µM, […]) did it give?
A: 9.03%

Q: Which “Percent Effect” value (30.3 µM, […]) does the source give for `CCCc1nn(C2CCCN(C(C)C)C2=O)c(=O)o1` (stereo not given) here?
A: -18.62%

Q: How did the “Percent Effect” value (30.3 µM, […]) turn out when `CCCc1nn(C2CCN(C(C)C)C2=O)c(=O)o1` (stereo not given) was run?
A: 51.41%

Q: Which “Percent Effect” value (30.3 µM, […]) does the source give for `CCCc1nn(C2CCN(C3CC3)C2=O)c(=O)o1` (stereo not given) here?
A: -13.56%

Q: With `CN1C(=O)C2(CCN(C(=O)c3ccccc3)CC2)c2cc(F)ccc21.Cl` as the compound, how does the “Percent Effect” value (30.3 µM, […]) read?
A: 50.2%

Q: Which “Percent Effect” value (30.3 µM, […]) does the source give for `CC(=O)N1CCC2(CC1)C(=O)N(C)c1ccc(F)cc12` here?
A: 29.57%

Q: `CC(Oc1ccc(F)c(F)c1)C(=O)N(CC(N)=O)C1CCCC1` (stereo not given) was tested. Which “Percent Effect” value (30.3 µM, […]) did it give?
A: -10.08%

Q: How did the “Percent Effect” value (30 µM, 30.03 µM) turn out when `CCc1nccn1C1CCCN(C(=O)c2cc3nc(C)ccc3o2)C1` (stereo not given) was run?
A: 3.953%

Q: `COc1ccccc1CNC(=O)C(C)n1cc2c(n1)c(C)nn2C` (stereo not given) was tested. Which “Percent Effect” value (30.3 µM, […]) did it give?
A: 52.43%

Q: `Cc1nn(C)c2c(NCc3ccccn3)ncnc12` was tested. Which “Percent Effect” value (30.3 µM, […]) did it give?
A: 50.68%

Q: How did the “Percent Effect” value (30.3 µM, […]) turn out when `COc1ccccc1CNC(=O)C(C)N1CC(n2cc(C)cn2)C1` (stereo not given) was run?
A: 25.52%

Q: With `Cc1nn(C)c2cn(C(C)C(=O)NCc3ccccn3)nc12` (stereo not given) as the compound, how does the “Percent Effect” value (30.3 µM, […]) read?
A: 50.14%

Q: How did the “Percent Effect” value (30.3 µM, […]) turn out when `Cc1nn(C)c2cn(C(C)C(=O)NCc3ccncc3)nc12` (stereo not given) was run?
A: 59.59%

Q: With `COc1ccccc1CNC(=O)Cn1ncc2c1c(C)nn2C` as the compound, how does the “Percent Effect” value (30 µM, 30.03 µM) read?
A: 13.53%

Q: For `Cc1nn(C)c2cn(C(C)C(=O)NCc3ccc(F)cc3)nc12` (stereo not given), which “Percent Effect” value (30.3 µM, […]) is on record?
A: 25.73%

Q: With `Cc1nn(C)c2cn(C(C)C(=O)NCc3cccnc3)nc12` (stereo not given) as the compound, how does the “Percent Effect” value (30 µM, 30.03 µM) read?
A: 8.191%

Q: `Cc1nc(NCc2ccccn2)c2c(n1)c(C)nn2C` was tested. Which “Percent Effect” value (30.3 µM, […]) did it give?
A: 42.28%

Q: For `CCc1nc(NCc2ccccn2)c2c(n1)c(C)nn2C`, which “Percent Effect” value (30.3 µM, […]) is on record?
A: -38.07%

Q: For `Cc1nn(C)c2cn(C(C)C(=O)NCc3cccc(F)c3)nc12` (stereo not given), which “Percent Effect” value (30.3 µM, […]) is on record?
A: -38.24%

Q: With `CCn1nccc1CNC(=O)C(C)n1cc2c(n1)c(C)nn2C` (stereo not given) as the compound, how does the “Percent Effect” value (30 µM, 30.03 µM) read?
A: -8.273%

Q: `Cc1nc(NCc2ccc(F)cc2)cc(C(=O)N2CCOCC2)n1` was tested. Which “Percent Effect” value (30.3 µM, […]) did it give?
A: 32.39%

Q: For `Cc1ccc(CN2CCCC3(CCCCN3S(C)(=O)=O)C2)s1.O=C(O)C(F)(F)F` (stereo not given), which “Percent Effect” value (30.3 µM, […]) is on record?
A: 8.751%

Q: `Cn1cnnc1C1CCCN(C(=O)NCCCn2cccn2)C1` (stereo not given) was tested. Which “Percent Effect” value (30 µM) did it give?
A: 24.48%

Q: How did the “Percent Effect” value (30.3 µM, […]) turn out when `Cn1cnnc1SCc1cc2c(cc1Br)OCO2` was run?
A: -1.981%

Q: For `CN(C(=O)c1cccc(OCC(F)F)n1)c1ccc2c(c1)CCO2`, which “Percent Effect” value (30.3 µM, […]) is on record?
A: 24.43%

Q: With `O=C(C1SCCc2sccc21)N1CCN(CCO)CC1` (stereo not given) as the compound, how does the “Percent Effect” value (30 µM, 30.03 µM) read?
A: -7.988%

Q: Which “Percent Effect” value (30.3 µM, […]) does the source give for `Cc1cc(N(C)C)nc(C2(C)CCCN2C(=O)c2ccn(C)n2)n1` (stereo not given) here?
A: 1.341%

Q: `COc1ccc(OCCN(C)S(=O)(=O)N2CCOCC2)cc1` was tested. Which “Percent Effect” value (30.3 µM, […]) did it give?
A: 11%

Q: Which “Percent Effect” value (30.3 µM, […]) does the source give for `CC(C)NC(=O)c1ccc2nnc(C3CN(C)CCN3C)n2c1.O=C(O)C(F)(F)F.O=C(O)C(F)(F)F` (stereo not given) here?
A: -3.873%

Q: For `COc1c(CNCc2cccc(CN(C)C)c2)c(C)nn1C.Cl`, which “Percent Effect” value (30 µM, 30.03 µM) is on record?
A: 41.69%

Q: For `COc1c(CNCc2ccc(Cn3ccnc3)cc2)c(C)nn1C`, which “Percent Effect” value (30 µM) is on record?
A: 38.9%

Q: For `COc1c(CNCc2ccc(C(=O)N(C)C(C)C)cc2)c(C)nn1C`, which “Percent Effect” value (30 µM) is on record?
A: 21.5%

Q: With `COc1c(CNCc2cccc(C(=O)N(C)C)c2)c(C)nn1C` as the compound, how does the “Percent Effect” value (30 µM) read?
A: 37.17%

Q: Which “Percent Effect” value (30 µM) does the source give for `COc1c(CNCc2cccc(Cn3ccnc3C)c2)c(C)nn1C.Cl` here?
A: 52.6%

Q: With `COc1c(CNCc2ccccc2Cn2ccnc2)c(C)nn1C` as the compound, how does the “Percent Effect” value (30 µM) read?
A: 42.31%

Q: With `COc1c(CNCc2cccc(Cn3cccn3)c2)c(C)nn1C` as the compound, how does the “Percent Effect” value (30 µM) read?
A: 41.23%

Q: `COc1c(CNCc2ccc(C(=O)N(C)C)cc2)c(C)nn1C.Cl` was tested. Which “Percent Effect” value (30 µM, 30.03 µM) did it give?
A: 56.22%

Q: Which “Percent Effect” value (30 µM, 30.03 µM) does the source give for `COc1c(CNCc2cccc(Cn3ccnc3)c2)c(C)nn1C` here?
A: 57.06%

Q: `O=C(CN1CCCC(c2ccc(C(=O)O)cc2)C1)NC1CC1` (stereo not given) was tested. Which “Percent Effect” value (30 µM, 30.03 µM) did it give?
A: 23.13%

Q: `Cc1ccc2cc(C(=O)N3CCCC3Cn3cccn3)[nH]c2c1` (stereo not given) was tested. Which “Percent Effect” value (30.3 µM, […]) did it give?
A: 22.94%

Q: Which “Percent Effect” value (30 µM) does the source give for `Cc1cnn(CCNCc2ccc(OCc3cccnc3)cc2)c1` here?
A: 27.42%

Q: `CN(C)C(=O)N1CCOCC2(CCN(c3ccccn3)C2)C1.O=C(O)C(F)(F)F` (stereo not given) was tested. Which “Percent Effect” value (30 µM, 30.03 µM) did it give?
A: 18.14%

Q: For `O=S1(=O)c2ccccc2C(O)CN1CCO` (stereo not given), which “Percent Effect” value (30.3 µM, […]) is on record?
A: 5.205%

Q: `CCN(CC)c1ccc2ccc(C(=O)N3CCCCO3)cn12.O=C(O)C(F)(F)F` was tested. Which “Percent Effect” value (30.3 µM, […]) did it give?
A: 27.79%

Q: How did the “Percent Effect” value (30.3 µM, […]) turn out when `CCN(CC)c1ccc2ccc(C(=O)O)cn12` was run?
A: 18.9%

Q: With `Cc1nc(-c2ccc(S(=O)(=O)N3CCOCC3)cc2)co1` as the compound, how does the “Percent Effect” value (30.3 µM, […]) read?
A: 23.37%

Q: How did the “Percent Effect” value (30.3 µM, […]) turn out when `Cc1nn(C)cc1CN1C[C@@H]2CC[C@H](C1)N(Cc1c(C)noc1C)C2=O` was run?
A: 16.01%

Q: For `CN1CCC(c2nc3ccc(-c4cccc(F)c4)cn3n2)CC1.O=C(O)C(F)(F)F`, which “Percent Effect” value (30.3 µM, […]) is on record?
A: 56.26%

Q: For `CCCN1CCC(c2nc3ccc(-c4ccncc4)cn3n2)CC1.O=C(O)C(F)(F)F.O=C(O)C(F)(F)F`, which “Percent Effect” value (30.3 µM, […]) is on record?
A: 22.97%

Q: How did the “Percent Effect” value (30.3 µM, […]) turn out when `CC(=O)N1CCC(c2nc3ccc(NC4CCC4)cn3n2)CC1.O=C(O)C(F)(F)F` was run?
A: 40.49%

Q: Which “Percent Effect” value (30.3 µM, […]) does the source give for `CCCN1CCC(c2nc3ccc(-c4cccc(F)c4)cn3n2)CC1.O=C(O)C(F)(F)F` here?
A: 49.02%

Q: With `CCCN1CCC(c2nc3ccc(-c4ccccc4)cn3n2)CC1.O=C(O)C(F)(F)F` as the compound, how does the “Percent Effect” value (30.3 µM, […]) read?
A: 22.28%

Q: For `CN1CCC(c2nc3ccc(-c4ccccc4)cn3n2)CC1.O=C(O)C(F)(F)F`, which “Percent Effect” value (30.3 µM, […]) is on record?
A: 26.64%

Q: For `CCN1CCC(c2nc3ccc(NC4CCC4)cn3n2)CC1.O=C(O)C(F)(F)F`, which “Percent Effect” value (30.3 µM, […]) is on record?
A: 53.52%

Q: For `CCCN1CCC(c2nc3ccc(-c4cccc(OC)c4)cn3n2)CC1.O=C(O)C(F)(F)F`, which “Percent Effect” value (30.3 µM, […]) is on record?
A: 66.14%

Q: With `CCN1CCC(c2nc3ccc(NC(C)C)cn3n2)CC1.O=C(O)C(F)(F)F` as the compound, how does the “Percent Effect” value (30 µM, 30.03 µM) read?
A: 14.23%

Q: Which “Percent Effect” value (30 µM, 30.03 µM) does the source give for `Cc1cnn(CC2CN(CC(=O)N3CCc4ccccc43)CCO2)c1` (stereo not given) here?
A: 26.31%

Q: Which “Percent Effect” value (30.3 µM, […]) does the source give for `CCCN(C(=O)c1cnns1)C1CCCN(Cc2ccccc2)C1` (stereo not given) here?
A: 15.37%

Q: `CCn1c(C)cc(C(=O)NCc2cccc(S(=O)(=O)NC)c2)c1C` was tested. Which “Percent Effect” value (30.3 µM, […]) did it give?
A: -2.214%

Q: How did the “Percent Effect” value (30.3 µM, […]) turn out when `C[C@@H]1CN(CCC(=O)N(C)Cc2ccccc2)CC[C@@]1(O)C1CCC1` was run?
A: -42.91%

Q: How did the “Percent Effect” value (30.3 µM, […]) turn out when `C[C@@H]1CN(CCC(=O)N(C)Cc2ccccc2)C[C@@]1(O)C1CCC1` was run?
A: 54.72%

Q: With `CN(Cc1ccccc1)C(=O)CCN1CCC2(CC1)[C@H](O)C[C@@H]2O` as the compound, how does the “Percent Effect” value (30.3 µM, […]) read?
A: 16.81%
